From PubChem BioAssay come the findings set out here.

The nature of experiment [1]: stimulators of nuclear beta-catenin in C2C12, primary screen, imaging, WNT3A-conditioned medium, mouse C2C12, NPC library (AID 1117326; in the data active = nuclear beta-catenin stimulation mostly above about 4.2%, no sharp cut-off; inactive = mostly below about 10%). The settings on record: stronger effect = higher value.
Experiment [2] can be described thus: stimulators of insulin release from INS-1E, primary screen, cell-based, 5 mM glucose, NPC library (AID 1117329;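 active = compound raises insulin release from rat beta cells at 5 mM glucose, no numeric limit stated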). As to conditions: rat INS-1E insulin secretion, at 10 µM, stronger effect = higher value.
A short description of experiment [3]: growth inhibition of GSK3B-pretreated HCT116 cells – cell-based, CellTiter-Glo, 0.2 to 20 µM (AID 1117336;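 active = compounds lowering colon cancer cell viability after pretreatment blocking the GSK3B kinase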). The settings on record: HCT116 viability after GSK3B inhibitor, at 20 µM, stronger effect = higher value.
Experiment [4] is described as follows: inhibition of endothelial tube formation, primary screen, imaging, VEGF stimulated, CD31 staining, tube area, NPC library (AID 1117340;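 active = compound that reduces growth-factor-driven endothelial tube area in a mixed cell culture, no cutoff stated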). As to conditions: VEGF-stimulated ADSC/ECFC co-culture, at 10 µM, stronger effect = higher value.
Experiment [5] is described as follows: glucagon-like peptide 1 release enhancers, primary assay, NCI-H716 cell line, NPC library (AID 1117341;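 active = compound raises GLP1 secretion from the human gut endocrine cells, with no numeric limit stated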). The settings on record: NCI-H716 cells, at 10 µM, stronger effect = higher value.
Experiment [6] in a line: HCT116 colon cancer cell growth inhibition, primary screen, CellTiter-Glo luminescence, NPC library (AID 1117342;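 active = compounds that lower survival of HCT116 colon cancer cells in the luminescence readout, no numeric limit stated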). As to conditions: at 20 µM (top of the series). On the technique in general: ATP-based viability assays read luminescence as a measure of living cells.
The nature of experiment [7]: CellTiter-Glo luminescent readout of SW480 viability loss, NPC library primary (AID 1117343;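 active = compounds that lower viability of the colon cancer cells in the luminescence readout, with no numeric limit stated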). The settings on record: CellTiter-Glo luminescence; at 20 µM (top of the series).
Experiment [8] can be described thus: decreased DLD-1 cellular survival, CellTiter-Glo luminescent readout, NPC compound collection, primary HTS (AID 1117346;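 active = compounds that lower survival of DLD-1 colon cancer cells in the luminescence readout, no cutoff given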). The settings on record: DLD-1 viability, CellTiter-Glo luminescence; at 20 µM (top of the series).
Experiment [9] addresses 6-phosphogluconate dehydrogenase, decarboxylating (Homo sapiens) (UniProt P52209). Description: 6PGD enzyme inhibitors, primary screen, biochemical, human, recombinant enzyme, NADPH absorbance (AID 1159550;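 active = at least 20% inhibition of 6-phosphogluconate dehydrogenase activity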). As to conditions: recombinant 6PGD, NADPH absorbance 341 nm; at 10 µM; stronger effect = higher value.
The nature of experiment [10]: liver-stage malaria parasite growth inhibition, primary screen, cell-based, HepG2, luciferase luminescence, HepG2 viability (AID 624349).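 Also: 100% = mean of DMSO negative control wells on the same plate.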 The settings on record: P. berghei liver stage in HepG2, luciferase luminescence, concentration not given here; parasite load remaining: stronger effect = lower value; viability: measured here: HepG2 viability without parasites.

Values joined by “and” are separate entries in the source; they are usually repeats but may differ in a detail not shown here. Equal values may be shown once. Active and inactive are the calls of the source. Rule as the data show it, unless noted: active = parasite load remaining mostly below about 12% (no sharp cut-off); inactive = mostly above about 10%.

Chain of 6-phosphogluconate dehydrogenase, decarboxylating (Homo sapiens) (P52209 whole entry, looked up): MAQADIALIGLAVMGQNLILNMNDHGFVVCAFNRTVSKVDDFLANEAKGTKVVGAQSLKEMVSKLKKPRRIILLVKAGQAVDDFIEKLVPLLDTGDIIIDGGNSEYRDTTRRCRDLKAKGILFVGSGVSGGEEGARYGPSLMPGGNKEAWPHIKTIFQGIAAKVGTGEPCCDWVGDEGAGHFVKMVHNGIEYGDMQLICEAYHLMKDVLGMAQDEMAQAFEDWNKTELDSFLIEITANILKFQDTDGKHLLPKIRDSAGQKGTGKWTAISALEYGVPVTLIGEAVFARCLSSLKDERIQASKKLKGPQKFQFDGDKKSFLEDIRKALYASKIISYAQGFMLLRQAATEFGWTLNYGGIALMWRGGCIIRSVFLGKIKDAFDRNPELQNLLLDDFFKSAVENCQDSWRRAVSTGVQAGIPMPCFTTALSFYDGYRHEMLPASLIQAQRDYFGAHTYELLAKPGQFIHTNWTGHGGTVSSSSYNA

As usually defined, the inhibition is the drop in the measured response relative to a control, in per cent. For the molecule `COC(=O)Nc1nc2ccc(Sc3ccccc3)cc2[nH]1`, the nuclear beta-catenin stimulation in [1] (at 10 µM) was 56.8% (active); in experiment [1] (stimulation, at 2 µM), 33.5%. In addition, the insulin secretion stimulation in experiment [2] is 1.1% (inactive). Besides, in [3], the viability decrease was 48% (active). Besides, the tube area decrease in experiment [4] is 103% (active). Also, in [5], the GLP1 secretion stimulation is 48.3% (active). In addition, the inhibition of viability in [6] was 94.4% (active). In addition, the viability decrease (inhibition) in experiment [7] was 81.8% (active); in experiment [8] it was 45.8% (active). Moreover, the inhibition in [9] was 10.3% (inactive).
Turning to `Cc1cc(C2CCCCC2)n(O)c(=O)c1`, the nuclear beta-catenin stimulation in [1] (at 10 µM) was 64.4% (active); in experiment [1] (stimulation, at 2 µM) it was 14.3%. Moreover, the insulin secretion stimulation in [2] is 0.4% (inactive). In [3], the viability decrease was 49.9% (active). Further, the tube area decrease in experiment [4] is 109% (active). In [5], the GLP1 secretion stimulation was -3.2% (inactive). Further, the inhibition of viability in experiment [6] was 75.1% (active). Also, the figures for the viability decrease (inhibition) in experiment [7] and in experiment [8] were 108% (active) and 90.8% (active), respectively. For the same molecule, in [9], the inhibition was 1.68% (inactive).
`Cc1cccc(C(=O)O)c1O`: the nuclear beta-catenin stimulation in [1] (at 10 µM) is 0% (inactive); in experiment [1] (stimulation, at 2 µM), 0.4%. Besides, the insulin secretion stimulation in experiment [2] was -1.9% (inactive). In experiment [3], the viability decrease was -9.8% (inactive). The tube area decrease in experiment [4] was 2.1% (inactive). The GLP1 secretion stimulation in [5] was 1.9% (inactive). Also, the inhibition of viability in experiment [6] is -0.1% (inactive). Also, the values for the viability decrease (inhibition) in experiment [7] and in experiment [8] were 22.1% (inactive) and -4.5% (inactive), respectively. For the same molecule, the inhibition in experiment [9] was 9.08% (inactive).
Take `CCN(CC)C(=O)N1CCN(C)CC1`: the nuclear beta-catenin stimulation was -0.1% (inactive) in experiment [1] (at 10 µM) and 0.2% in experiment [1] (stimulation, at 2 µM). For the same molecule, the insulin secretion stimulation in experiment [2] was -1.8% (inactive). The viability decrease in experiment [3] was -3.6% (inactive). In addition, in [4], the tube area decrease is -3.8% (inactive). In experiment [5], the GLP1 secretion stimulation was 4.4% (inactive). The inhibition of viability in [6] is 5.3% (inactive). The values for the viability decrease (inhibition) in [7] and in experiment [8] were 53.1% (active) and -2.05% (inactive), respectively. Besides, the inhibition in [9] was 10.8% (inactive).
Turning to `NC(=O)N/N=C/c1ccc([N+](=O)[O-])o1`, the nuclear beta-catenin stimulation is 7.6% (inactive) in experiment [1] (at 10 µM) and 2% in experiment [1] (stimulation, at 2 µM). The insulin secretion stimulation in experiment [2] is -0.4% (inactive). In [3], the viability decrease was 45.2% (inactive). The tube area decrease in experiment [4] was -17% (inactive). Moreover, in experiment [5], the GLP1 secretion stimulation is -2.5% (inactive). Further, in experiment [6], the inhibition of viability was 45.3% (inactive). For the same molecule, the viability decrease (inhibition) was 68.8% (active) in experiment [7] and -6.7% (inactive) in experiment [8]. In [9], the inhibition was 5.85% (inactive).
A word on the viability: it is a read-out of living cells in per cent, often relative to untreated cells. For the molecule `O=c1ccc2ccccc2o1`, the parasite load remaining in experiment [10] is 71% (inactive). In experiment [10], the viability turned out to be 94.5%. Besides, the nuclear beta-catenin stimulation in [1] (at 10 µM) was -0.2% (inactive); in experiment [1] (stimulation, at 2 µM) it was -0.6%. The insulin secretion stimulation in experiment [2] is -1.8% (inactive). In addition, the viability decrease in [3] is 3.65% (inactive). Besides, in experiment [4], the tube area decrease was -29.2% (inactive). The GLP1 secretion stimulation in experiment [5] was 2.9% (inactive). Besides, the inhibition of viability in [6] was 12.6% (inactive). Further, the viability decrease (inhibition) in experiment [7] was 19.6% (inactive); in [8], 6% (inactive). For the same molecule, in [9], the inhibition was -18.6% (inactive).
As to `CC(=O)Nc1ccc(OCC(O)CNC(C)C)cc1` (stereo unspecified), the parasite load remaining in experiment [10] is 80.4% (inactive) and 87% (inactive) and 55.4% (inactive). Besides, the viability in [10] is 110% and 75.8% and 108%. In addition, the nuclear beta-catenin stimulation in experiment [1] (at 10 µM) is 0.5% (inactive); in experiment [1] (stimulation, at 2 µM), 1.7%. For the same molecule, the insulin secretion stimulation in experiment [2] is 5.6% (inactive). Moreover, in [3], the viability decrease is 4.2% (inactive). Moreover, the tube area decrease in experiment [4] is -0.3% (inactive). Moreover, the GLP1 secretion stimulation in experiment [5] was -1.9% (inactive). Besides, the inhibition of viability in experiment [6] was 11.1% (inactive). For the same molecule, the viability decrease (inhibition) in experiment [7] is 26.9% (inactive); in [8], 42% (inactive). In addition, the inhibition in experiment [9] is 2.72% (inactive).
In the case of `C/C=C(/C(=C/C)c1ccc(O)cc1)c1ccc(O)cc1`, in experiment [10], the parasite load remaining is 99.8% (inactive) and 85.1% (inactive) and 15.2% (inactive). The viability in experiment [10] is 93.2% and 76.6% and 68.2%. The nuclear beta-catenin stimulation is 20.4% (inactive) in experiment [1] (at 10 µM) and 2.2% in experiment [1] (stimulation, at 2 µM). Further, in [2], the insulin secretion stimulation was -1.9% (inactive). In addition, the viability decrease in experiment [3] was 101% (active). The tube area decrease in experiment [4] is 49.5% (active). Also, the GLP1 secretion stimulation in experiment [5] was 34.7% (active). Further, in [6], the inhibition of viability was 101% (active). For the same molecule, the results for the viability decrease (inhibition) in [7] and in [8] were 123% (active) and 102% (active), respectively. Moreover, in [9], the inhibition was 15.9% (inactive).
Turning to `COc1ccc(C(=O)CC(=O)c2ccc(C(C)(C)C)cc2)cc1`, in [10], the parasite load remaining was 168% (inactive) and 61% (inactive). For the same molecule, the viability in experiment [10] is 84.8% and 202%. The nuclear beta-catenin stimulation was -0.4% (inactive) in [1] (at 10 µM) and 3% in experiment [1] (stimulation, at 2 µM). The insulin secretion stimulation in experiment [2] was 1.3% (inactive). Besides, in [3], the viability decrease was -88.8% (inactive). Besides, in experiment [4], the tube area decrease is -15.2% (inactive). In experiment [5], the GLP1 secretion stimulation was -3.2% (inactive). Further, in experiment [6], the inhibition of viability is 15.8% (inactive). In addition, the viability decrease (inhibition) in experiment [7] was 18.1% (inactive); in [8], 16.6% (inactive). Moreover, in experiment [9], the inhibition is -0.365% (inactive).
On to `O=C(NC(Cc1cc(=O)[nH]c2ccccc12)C(=O)O)c1ccc(Cl)cc1` (stereo unspecified), for which the parasite load remaining in experiment [10] was 149% (inactive) and 24.1% (inactive). Also, in [10], the viability is 88.8% and 69%. Also, the nuclear beta-catenin stimulation is -0.8% (inactive) in experiment [1] (at 10 µM) and -1% in experiment [1] (stimulation, at 2 µM). Also, the insulin secretion stimulation in experiment [2] was 2.6% (inactive). Also, the viability decrease in [3] was -6.2% (inactive). Moreover, the tube area decrease in [4] was 19.9% (inactive). For the same molecule, the GLP1 secretion stimulation in experiment [5] is -0.3% (inactive). Besides, in experiment [6], the inhibition of viability is 3.17% (inactive). Besides, the viability decrease (inhibition) is 22.7% (inactive) in experiment [7] and -11.3% (inactive) in [8]. For the same molecule, the inhibition in experiment [9] is 4.66% (inactive).
As to `CC(=O)OCC1=C(C(=O)O)N2C(=O)[C@@H](NC(=O)CSc3ccncc3)[C@H]2SC1`, in experiment [10], the parasite load remaining was 79.7% (inactive) and 64.8% (inactive). Besides, the viability in experiment [10] is 79.3% and 105%. The nuclear beta-catenin stimulation in experiment [1] (at 10 µM) was -0.8% (inactive); in experiment [1] (stimulation, at 2 µM), 1.1%. The insulin secretion stimulation in experiment [2] is 0.9% (inactive). The viability decrease in experiment [3] was 14.8% (inactive). Besides, the tube area decrease in experiment [4] is -9.7% (inactive). For the same molecule, the GLP1 secretion stimulation in experiment [5] is -1.1% (inactive). Also, in [6], the inhibition of viability was 5.07% (inactive). In addition, the values for the viability decrease (inhibition) in [7] and in experiment [8] were 13.8% (inactive) and -15.1% (inactive), respectively. Moreover, the inhibition in experiment [9] was 3.03% (inactive).
On to `CCC(=O)c1c(O)cc(O)cc1O`, for which the parasite load remaining in [10] is 100% (inactive). Besides, the viability in [10] came to 70.3%. The nuclear beta-catenin stimulation in [1] (at 10 µM) was 1.8% (inactive); in experiment [1] (stimulation, at 2 µM), 2%. Further, the insulin secretion stimulation in experiment [2] is 3.7% (inactive). For the same molecule, the viability decrease in [3] is -16.4% (inactive). Moreover, the tube area decrease in experiment [4] is 4.6% (inactive). Moreover, the GLP1 secretion stimulation in experiment [5] was -2% (inactive). For the same molecule, the inhibition of viability in experiment [6] is 21.1% (inactive). In addition, the viability decrease (inhibition) in [7] is 21.5% (inactive); in experiment [8], 2.4% (inactive). In experiment [9], the inhibition was 8.94% (inactive).
For the molecule `C=C1c2cccc(O)c2C(O)=C2C(=O)[C@]3(O)C(O)=C(C(N)=O)C(=O)[C@@H](N(C)C)[C@@H]3[C@@H](O)[C@H]12`, the parasite load remaining in experiment [10] was 89.4% (inactive) and 160% (inactive) and 38% (inactive). Further, the viability in experiment [10] is 79.4% and 68.3% and 93.9%. The nuclear beta-catenin stimulation in experiment [1] (at 10 µM) is 3.6% (inactive); in [1] (stimulation, at 2 µM) it was 2.7%. Besides, the insulin secretion stimulation in [2] is -1.8% (inactive). Besides, the viability decrease in experiment [3] was -253% (inactive). For the same molecule, in experiment [4], the tube area decrease is 9.7% (inactive). For the same molecule, the GLP1 secretion stimulation in [5] is 0.4% (inactive). Moreover, the inhibition of viability in experiment [6] was -0.33% (inactive). Also, the viability decrease (inhibition) in [7] was -1.7% (inactive); in [8], 58.4% (active). For the same molecule, the inhibition in experiment [9] was 13.8% (inactive).
